Results as given in the antibiotic and cytotoxicity screens of Wong et al. (2023).
About 3,300 (8.5%) of roughly 39,000 compounds were called active. This is one part of a sample in which actives are shown more often than they occur.

What follows are molecules tested on HepG2 (assay: cytotoxicity call (relative viability < 0.9)). Settings: 10 µM.
With `O=C(C[C@@H]1CC[C@H]2[C@@H](COC[C@H](O)CN2C(=O)Nc2ccc(Cl)c(Cl)c2)O1)NCc1ccc(Cl)c(Cl)c1` the cytotoxicity call was “inactive”.
With `NCCCCCCNC(=O)[C@H]1C[C@H]2C(=O)N[C@@H](Cc3ccccc3)C(=O)N2[C@H]1c1cccc(OCCO)c1` the cytotoxicity call was “inactive”.
With `C[C@H]1CCCCO[C@H](CN(C)C(=O)Nc2cccc3ccccc23)[C@@H](C)CN([C@@H](C)CO)C(=O)c2cc(NC(=O)CCC(F)(F)F)ccc2O1` the cytotoxicity call was “active”.
For `C[C@@H]1CN([C@H](C)CO)C(=O)c2cc(NC(=O)CCC(F)(F)F)ccc2O[C@@H]1CN(C)Cc1ccc(Cl)c(Cl)c1`, the cytotoxicity call was “inactive”.
`COc1ccc(NC(=O)N(C)C[C@@H]2OCCCC[C@H](C)Oc3ccc(NC(=O)C4CCCCC4)cc3C(=O)N([C@@H](C)CO)C[C@@H]2C)cc1` was tested, and the cytotoxicity call was “inactive”.
In the case of `O=C(CCCCCCC(=O)N/N=C/[C@@H](O)[C@H](O)[C@H](O)CO)NO`, the cytotoxicity call is reported as “inactive”.
In the case of `C[C@@H]1CN([C@H](C)CO)C(=O)c2cc(NC(=O)CCN3CCOCC3)ccc2O[C@@H]1CN(C)C(=O)Nc1ccc(F)cc1`, the cytotoxicity call is reported as “inactive”.
In the case of `Cc1noc(C)c1S(=O)(=O)Nc1ccc2c(c1)C(=O)N([C@H](C)CO)C[C@H](C)[C@H](CN(C)C(=O)Nc1ccc(F)cc1)OCCCC[C@@H](C)O2`, the cytotoxicity call is reported as “inactive”.
In the case of `N#C[C@@H]1[C@@H](c2ccc(C#Cc3ccccn3)cc2)[C@H](CO)N1C(=O)CN1CCOCC1`, the cytotoxicity call is reported as “inactive”.
`COc1ccc([C@@H](NC(=O)C2CCN(Cc3ccc(Oc4ccccc4)cc3)CC2)c2ccccc2C)cn1` was tested, and the cytotoxicity call was “inactive”.
With `C[C@H]1CN([C@@H](C)CO)C(=O)c2cc(NS(=O)(=O)c3cn(C)cn3)ccc2O[C@@H]1CN(C)CC1CC1` the cytotoxicity call was “inactive”.
With `C[C@@H]1CCCCO[C@H](CN(C)CC2CCCCC2)[C@H](C)CN([C@@H](C)CO)C(=O)c2cc(NC(=O)NC3CCCCC3)ccc2O1` the cytotoxicity call was “inactive”.
For `COc1ccc(NC(=O)Nc2ccc3c(c2)C(=O)N([C@@H](C)CO)C[C@@H](C)[C@H](CN(C)Cc2ccccc2)OCCCC[C@H](C)O3)cc1`, the cytotoxicity call was “active”.
With `C[C@H]1CN([C@@H](C)CO)C(=O)c2cc(NC(=O)C3CC3)ccc2O[C@H]1CN(C)Cc1ccc(-c2ccccc2)cc1` the cytotoxicity call was “inactive”.
In the case of `C[C@@H]1CN([C@@H](C)CO)S(=O)(=O)c2ccc(C#Cc3ccncc3)cc2O[C@H]1CN(C)C(=O)c1ccncc1`, the cytotoxicity call is reported as “inactive”.
`CCN1CCN(Cc2ccc(C(=O)Nc3ccc(C)c(Oc4ccc5c(c4)CC(=O)N5)c3)cc2C(F)(F)F)CC1` was tested, and the cytotoxicity call was “active”.
For `COc1ccccc1N1CCN(c2ncc(C(=O)N3CCN(c4cccc(Cl)c4)CC3)c3ccccc23)CC1`, the cytotoxicity call was “inactive”.
With `Cl.NCCc1ccc(O)c(O)c1` the cytotoxicity call was “active”.
With `C[C@@H]1CN([C@@H](C)CO)C(=O)c2cc(NC(=O)Nc3ccc4c(c3)OCO4)ccc2O[C@@H](C)CCCCO[C@H]1CN(C)Cc1ccc2c(c1)OCO2` the cytotoxicity call was “inactive”.
With `COc1cc2c(cc1OC)CN(C(=O)[C@@H]1[C@H]3C(=O)O[C@H](c4ccccc4)[C@H](c4ccccc4)N3[C@H](c3ccc(O)cc3)[C@@]13C(=O)Nc1ccccc13)CC2` the cytotoxicity call was “inactive”.
`CN1CCN([C@H](CNC(=O)C(=O)NCCN2CCOCC2)c2ccc(N(C)C)cc2)CC1` was tested, and the cytotoxicity call was “inactive”.
`CCS(=O)(=O)NCC[C@H]1CC[C@@H](NS(=O)(=O)c2ccccc2C)[C@H](CO)O1` was tested, and the cytotoxicity call was “inactive”.
`C[C@@H]1CN([C@H](C)CO)C(=O)c2cc(NC(=O)Cc3ccccc3)ccc2O[C@@H](C)CCCCO[C@@H]1CN(C)Cc1ccc(C(F)(F)F)cc1` was tested, and the cytotoxicity call was “inactive”.
For `NCCCC[C@H](NC(=O)[C@@H]1CCCN1C(=O)[C@@H]1CSSC[C@H](N)C(=O)N[C@@H](Cc2ccc(O)cc2)C(=O)N[C@@H](Cc2ccccc2)C(=O)N[C@@H](CCC(N)=O)C(=O)N[C@@H](CC(N)=O)C(=O)N1)C(=O)NCC(N)=O`, the cytotoxicity call was “inactive”.
With `C[C@@H]1CN([C@@H](C)CO)C(=O)Cc2cc(N(C)C)ccc2O[C@H]1CN(C)S(=O)(=O)c1ccc(Cl)cc1` the cytotoxicity call was “inactive”.
In the case of `C[C@H](CO)N1C[C@H](C)[C@H](CN(C)C(=O)Nc2cccc3ccccc23)Oc2ccc(NC(=O)Nc3ccc(C(F)(F)F)cc3)cc2C1=O`, the cytotoxicity call is reported as “inactive”.
With `O=C1NC(=O)[C@@]2(CC[C@H](C(=O)O)C2)N1` the cytotoxicity call was “inactive”.
`CC(C)NC(=O)N(C)C[C@H]1Oc2c(NS(=O)(=O)c3ccccc3)cccc2C(=O)N([C@H](C)CO)C[C@@H]1C` was tested, and the cytotoxicity call was “inactive”.
In the case of `C[C@@H]1CN([C@H](C)CO)C(=O)c2c(c3ccccc3n2C)-c2ccccc2CO[C@H]1CN(C)C(=O)Nc1ccc(-c2ccccc2)cc1`, the cytotoxicity call is reported as “active”.
With `CC(=O)Oc1cccc(O)c1` the cytotoxicity call was “inactive”.
With `C[C@@H]1CN([C@H](C)CO)C(=O)c2cccc(NC(=O)CCCCCC(=O)Nc3ccccc3N)c2O[C@@H]1CN(C)Cc1ccccc1` the cytotoxicity call was “inactive”.
`C[C@@H]1CN([C@@H](C)CO)C(=O)c2cc(C#C[C@@H](C)O)cnc2O[C@H]1CN(C)Cc1cncnc1` was tested, and the cytotoxicity call was “inactive”.
`C[C@H]1CN([C@@H](C)CO)C(=O)Cc2cc(NC(=O)c3ccncc3)ccc2O[C@@H]1CN(C)Cc1ccc(-c2ccccc2)cc1` was tested, and the cytotoxicity call was “inactive”.
With `CCCN(CCC)c1cc(N2CCCC2)c2ccccc2c1` the cytotoxicity call was “active”.
`C=CCC[C@@H](Cc1ccc(F)cc1)C(=O)OC[C@H]1CCCN1C(=O)[C@H](CC=C)CC(=O)N(CCO)Cc1ccccc1` was tested, and the cytotoxicity call was “inactive”.
`CCCNC(=O)Nc1ccc2c(c1)OC[C@H](C)N(C(=O)C1CCOCC1)C[C@H](C)[C@@H](OC)CN(C)C2=O` was tested, and the cytotoxicity call was “inactive”.
`C[C@@H]1CN([C@H](C)CO)C(=O)Cc2cc(NC(=O)CCC(F)(F)F)ccc2O[C@@H]1CN(C)Cc1ccc(C(=O)Nc2ccccc2N)cc1` was tested, and the cytotoxicity call was “inactive”.
In the case of `C[C@H](CO)N1C[C@H](C)[C@H](CN(C)CC2CCCCC2)OCCCC[C@H](C)Oc2ccc(NS(=O)(=O)c3ccc(Cl)cc3)cc2C1=O`, the cytotoxicity call is reported as “active”.
With `CN1CCN(C(=O)Cn2cc(-c3ccc(C(=O)NO)cc3)nn2)CC1` the cytotoxicity call was “inactive”.
`Cc1noc(C)c1S(=O)(=O)Nc1cccc2c1O[C@@H](CN(C)S(=O)(=O)c1ccc(Cl)cc1)[C@@H](C)CN([C@@H](C)CO)C2=O` was tested, and the cytotoxicity call was “inactive”.
`C[C@@H]1CN([C@@H](C)CO)C(=O)c2cccc(NC(=O)c3ccc(-c4nccs4)cc3)c2O[C@@H]1CN(C)Cc1ccc(Cl)c(Cl)c1` was tested, and the cytotoxicity call was “active”.
In the case of `C[C@@H]1CCCCO[C@@H](CN(C)C(=O)Nc2ccccc2)[C@@H](C)CN([C@@H](C)CO)C(=O)c2cc(NC(=O)c3ccccc3)ccc2O1`, the cytotoxicity call is reported as “inactive”.
For `COCC(=O)Nc1ccc2c(c1)C(=O)N(C)C[C@@H](OC)[C@H](C)CN(Cc1ccccc1OC)[C@H](C)CO2`, the cytotoxicity call was “inactive”.
In the case of `C[C@H]1CN([C@@H](C)CO)C(=O)CCCn2cc(nn2)CO[C@@H]1CN(C)C(=O)Nc1cccc2ccccc12`, the cytotoxicity call is reported as “inactive”.
With `Cc1noc(C)c1S(=O)(=O)Nc1ccc2c(c1)CC(=O)N([C@H](C)CO)C[C@H](C)[C@H](CN(C)Cc1ccncc1)O2` the cytotoxicity call was “inactive”.
For `C[C@H](CO)N1C[C@H](C)[C@@H](CN(C)Cc2ccc(C(F)(F)F)cc2)OCCCC[C@H](C)Oc2ccc(NC(=O)Nc3ccccc3)cc2C1=O`, the cytotoxicity call was “active”.
For `COc1ccc(NC(=O)Nc2ccc3c(c2)C(=O)N([C@@H](C)CO)C[C@H](C)[C@H](CN(C)Cc2ccc(Oc4ccccc4)cc2)O3)cc1`, the cytotoxicity call was “inactive”.
`C[C@H](CO)N1C[C@H](C)[C@@H](CN(C)Cc2ccc(Oc3ccccc3)cc2)Oc2ccc(NC(=O)Nc3cccc4ccccc34)cc2CC1=O` was tested, and the cytotoxicity call was “active”.
With `C[C@@H]1CCCCO[C@@H](CN(C)S(=O)(=O)c2ccccc2)[C@@H](C)CN([C@@H](C)CO)C(=O)c2cc(NC(=O)Nc3ccc(C(F)(F)F)cc3)ccc2O1` the cytotoxicity call was “inactive”.
With `C[C@H]1CCCCO[C@H](CN(C)Cc2ccc(Cl)c(Cl)c2)[C@@H](C)CN([C@@H](C)CO)C(=O)c2cc(NC(=O)c3ccccc3)ccc2O1` the cytotoxicity call was “inactive”.
In the case of `O=C(C[C@@H]1CC[C@@H]2[C@H](COC[C@@H](O)CN2S(=O)(=O)c2ccccc2)O1)N1CCc2ccccc2C1`, the cytotoxicity call is reported as “inactive”.
`C[C@@H]1CN([C@@H](C)CO)C(=O)c2cccc(NS(C)(=O)=O)c2O[C@@H]1CN(C)C(=O)Nc1ccc(F)cc1` was tested, and the cytotoxicity call was “inactive”.
With `O=C(C[C@H]1CC[C@@H]2[C@H](COC[C@H](O)CN2S(=O)(=O)c2ccc(Oc3ccccc3)cc2)O1)NCCN1CCCCC1` the cytotoxicity call was “inactive”.
`C[C@H](CO)N1C[C@H](C)[C@@H](CN(C)S(=O)(=O)c2ccccc2F)Oc2cc(C#Cc3cccc(F)c3)ccc2S1(=O)=O` was tested, and the cytotoxicity call was “inactive”.
`C[C@@H]1CN([C@@H](C)CO)C(=O)c2cccc(NC(=O)c3nc4ccccc4s3)c2O[C@H]1CN(C)C(=O)Nc1ccc(F)cc1` was tested, and the cytotoxicity call was “inactive”.
In the case of `COc1cccc(NC(=O)N2C[C@@H](O)COC[C@H]3O[C@@H](CC(=O)NCc4ccccc4F)CC[C@@H]32)c1`, the cytotoxicity call is reported as “inactive”.
In the case of `C[C@@H]1CN([C@H](C)CO)C(=O)c2c(c3ccccc3n2C)-c2ccccc2CO[C@@H]1CN(C)Cc1ccc(C(F)(F)F)cc1`, the cytotoxicity call is reported as “inactive”.
In the case of `C[C@@H]1CN([C@@H](C)CO)C(=O)c2cc(NC(=O)Nc3ccc4c(c3)OCO4)ccc2O[C@H]1CN(C)C(=O)Nc1cccc2ccccc12`, the cytotoxicity call is reported as “inactive”.
In the case of `Cc1ccccc1S(=O)(=O)N1C[C@H](O)COC[C@@H]2O[C@@H](CC(=O)NCCc3ccccc3)CC[C@H]21`, the cytotoxicity call is reported as “inactive”.
With `COc1ccc(NC(=O)Nc2ccc3c(c2)C(=O)N([C@H](C)CO)C[C@H](C)[C@@H](CN(C)Cc2ccccc2)OCCCC[C@H](C)O3)cc1` the cytotoxicity call was “inactive”.
